High-throughput results (PubChem BioAssay)
ERp5 inh: ERp5 (human) disulfide isomerase inhibition | Q15084 | ERp5 insulin aggregation, absorbance 650 nm, 90 min | inhibition, % at 9.99 µM | 350,000 compounds, 0.05% hits;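 active means mean replicate inhibition above about 25%, with every replicate also reaching it, limit read from the data, passing the limit was not always enough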
PDI turbidity: blocks human protein disulfide isomerase activity; PDI insulin aggregation turbidity, A650, 90 min; inhibition, % at 10 µM; 350,000 compounds, 0.052% hits; AID 588391;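 active means mean inhibition across replicates of 30% or more, whatever share of single replicates reach that level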
Target sequence (P07237 whole entry, looked up): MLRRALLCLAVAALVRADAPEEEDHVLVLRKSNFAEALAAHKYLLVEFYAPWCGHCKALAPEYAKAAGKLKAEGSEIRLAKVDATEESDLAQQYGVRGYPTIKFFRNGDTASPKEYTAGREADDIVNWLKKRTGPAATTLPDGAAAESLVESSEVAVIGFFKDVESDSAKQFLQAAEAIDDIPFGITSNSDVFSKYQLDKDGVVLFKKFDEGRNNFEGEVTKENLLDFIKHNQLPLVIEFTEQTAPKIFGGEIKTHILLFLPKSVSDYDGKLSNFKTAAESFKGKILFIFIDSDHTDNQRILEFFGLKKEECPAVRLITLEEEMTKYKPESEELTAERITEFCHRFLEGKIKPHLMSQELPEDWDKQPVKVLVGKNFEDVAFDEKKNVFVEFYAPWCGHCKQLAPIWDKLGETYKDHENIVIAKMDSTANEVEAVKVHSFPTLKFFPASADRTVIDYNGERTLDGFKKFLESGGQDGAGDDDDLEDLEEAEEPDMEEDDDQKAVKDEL
SIRT5 inh: inhibitors of human sirtuin-5 desuccinylase | Purified SirT5, succinyl-peptide AMC, trypsin-coupled fluorescence | inhibition, % at 15 µM | 330,000 compounds, 1.1% hits | AID 652115; in the data active means inhibition above about 15%
DENV2 CPE: inhibitors of DENV2 cytopathic effect | 350,000 compounds, 1.7% hits | CPE inhibition, % at 9.99 µM | DENV2-infected cells, cytopathic effect rescue, plate reader; in the data active means CPE inhibition above about 20%, passing the limit was not always enough; tested in BHK-21 cells
Rtt109 HAT inh: blocks Candida albicans Rtt109/Vps75 acetyltransferase activity. 330,000 compounds, 0.16% hits. inhibition, % at 34.9 µM. purified Rtt109/Vps75, ThioGlo CoA-SH fluorescence, 4 h. Q5AAJ8;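 active means inhibition of at least 50% in every replicate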
Each line names hits and unclear results; the compound was inactive in the other large screens; ! = repeats disagree. This is a sample that favours compounds with a hit; in the whole collection about 2.3% have one here.

CCCNC(=O)N1CC(=O)N2[C@H](CO)[C@@H](c3ccc(-c4ccc(F)cc4)cc3)[C@@H]2C1	SIRT5 inh 26 (no result: PDI turbidity, Rtt109 HAT inh)
C[C@H](CO)N1C[C@H](C)[C@H](CN(C)C(=O)CCC(F)(F)F)OCCCC[C@H](C)Oc2ccc(NS(=O)(=O)c3ccc(Cl)cc3)cc2C1=O	ERp5 inh 81, SIRT5 inh 17 (no result: PDI turbidity, Rtt109 HAT inh)
CC(=O)Nc1ccc2c(c1)C(=O)N(C)[C@H]1CC[C@H](CC(=O)NCCCN3CCOCC3)O[C@H]1CO2	none (no result: PDI turbidity, Rtt109 HAT inh)
Cc1c(NC(=O)c2cccc(NC(=O)Cc3ccc(Cl)cc3)c2)c(=O)n(-c2ccccc2)n1C	none
Cc1cc(C)cc(OCC(=O)OC/C(O)=C(\C#N)c2nc3ccccc3[nH]2)c1	none (no result: ERp5 inh, SIRT5 inh, DENV2 CPE)
CN1C(=O)c2cc(NC(=O)C3CCOCC3)ccc2OC[C@H]2O[C@@H](CC(=O)NCC3CC3)CC[C@H]21	none (no result: PDI turbidity, Rtt109 HAT inh)
O=C1COc2ccc(S(=O)(=O)N3CCN(c4cccc(C(F)(F)F)c4)CC3)cc2N1	none
O=C(Oc1ccccc1)c1ccccc1C(=O)Oc1ccccc1	DENV2 CPE 27 (no result: PDI turbidity)
COc1ccc(NC(=O)C2CCC(CNS(=O)(=O)c3cccs3)CC2)cc1OC (configuration not stated)	DENV2 CPE 31
O=C1NN(c2ccccc2)C(=O)/C1=C\c1ccc(-c2cc([N+](=O)[O-])ccc2O)o1	SIRT5 inh 18
O=C(C[C@H]1C[C@H]2c3cc(NC(=O)C4CCC4)ccc3O[C@H]2[C@@H](CO)O1)NCc1ccncc1	none (no result: PDI turbidity, Rtt109 HAT inh)
COc1ccc(N2CCN(C(=O)[C@@H](NC(=O)c3ccccc3Cl)C(C)C)CC2)cc1	SIRT5 inh 16
C[C@H](CO)N1C[C@H](C)[C@H](CN(C)CC2CCCCC2)Oc2c(NC(=O)C3CC3)cccc2C1=O	DENV2 CPE 36 (no result: PDI turbidity, Rtt109 HAT inh)
COc1ccc(-c2ccc([C@@H]3[C@@H](CO)N(C(=O)NC4CCCC4)[C@H]3C#N)cc2)cc1	DENV2 CPE 22.3 (no result: PDI turbidity, Rtt109 HAT inh)
O=C(C1CCOCC1)N1CC(=O)N2[C@H](C1)[C@@H](c1ccc(C#CC3CCCC3)cc1)[C@@H]2CO	none (no result: PDI turbidity, Rtt109 HAT inh)
Cc1ccc(S(=O)(=O)Nc2ccc3c(c2)C(=O)N([C@H](C)CO)C[C@H](C)[C@H](CN(C)Cc2ccc(C(F)(F)F)cc2)OCCCC[C@H](C)O3)cc1	SIRT5 inh 32 (no result: PDI turbidity, Rtt109 HAT inh)
COc1cccc(-c2ccc3n(c2=O)C[C@H]2[C@H](CO)[C@@H](C(=O)N(C)C)N(C(=O)C4CC4)[C@@H]32)c1	none (no result: PDI turbidity, Rtt109 HAT inh)
O=C(Cc1ccccc1)Nc1ccccc1C(=O)Nc1ccc(C(=O)O)cc1	none
NC(c1csc(Nc2cc(NCc3ccco3)ncn2)n1)c1ccccc1Cl (configuration not stated)	DENV2 CPE 69 (no result: Rtt109 HAT inh)
COc1ccccc1Nc1nc(NCCO)nc(N2CCCC2)n1	none
O=C(Nc1ccc2c(c1)OCO2)c1cc(C2CCCCN2C(=O)OCCF)on1 (configuration not stated)	DENV2 CPE 20 (no result: SIRT5 inh, Rtt109 HAT inh)
C/C(=N\NC(=O)c1ccc(CSc2cccc3cccnc23)cc1)C1CCCCC1	DENV2 CPE 102
O=C(C[C@@H]1CC[C@@H]2[C@H](COC[C@@H](O)CN2S(=O)(=O)c2cccc(Cl)c2)O1)N1CCCCC1	none (no result: PDI turbidity, Rtt109 HAT inh)
C[C@@H]1CCCCO[C@H](CN(C)C(=O)Cc2ccccc2)[C@@H](C)CN([C@@H](C)CO)C(=O)c2cc(NC(=O)Nc3ccc(C(F)(F)F)cc3)ccc2O1	DENV2 CPE inconclusive (no result: PDI turbidity, Rtt109 HAT inh)
CCCc1ccc2c(C)cccc2n1	none (no result: PDI turbidity, Rtt109 HAT inh)
CCCNC(=O)C[C@H]1CC[C@H]2[C@H](COc3ccc(NC(=O)c4cccc(F)c4)cc3C(=O)N2C)O1	none (no result: PDI turbidity, Rtt109 HAT inh)
CCn1c(C)nc2cc(C(=O)NNC(=S)Nc3ccc(Cl)cc3)ccc21	none
COc1ccc(-c2cn(CC[C@@H]3CC[C@H](NC(=O)NC(C)C)[C@H](CO)O3)nn2)cc1	none (no result: PDI turbidity, Rtt109 HAT inh)
O=C(N/N=C\c1ccc([N+](=O)[O-])o1)c1cncc(Br)c1	SIRT5 inh 21
O=C(c1ccc(F)cc1)N1CC(=O)N2[C@H](C1)[C@H](c1ccc(C#CCC3CCCC3)cc1)[C@@H]2CO	SIRT5 inh 19 (no result: PDI turbidity, Rtt109 HAT inh)
C[C@@H]1CN([C@H](C)CO)C(=O)c2cc(NC(=O)CCCN(C)C)ccc2O[C@H]1CN(C)S(=O)(=O)c1cn(C)cn1	none (no result: PDI turbidity, Rtt109 HAT inh)
Cc1ccc(N=N/C(=C\O)C(=O)c2ccc(Cl)cc2)cc1	SIRT5 inh 22
CCC(=O)Nc1ccc2c(c1)OC[C@H](C)N(C(=O)c1ccccn1)C[C@H](C)[C@H](OC)CN(C)C2=O	DENV2 CPE 34 (no result: PDI turbidity, Rtt109 HAT inh)
O=C(Cc1ccccc1)c1ccc(Cl)cc1	none
